We go through 56 molecules from PubChem BioAssay AID493034 (The Scripps Research Institute Molecular Screening Center, 2011).

SMILES strings stand for the structures. About 2,200 (92%) of roughly 2,400 compounds were called active. So high a share suggests a set chosen from earlier hits. This is one part of the list. Unmarked numbers belong to inactive results.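 The calls were made as follows: active = mean inhibition over triplicate runs exceeds the cutoff derived for the earlier primary screen (cut at about 25% in these data); inactive = the rest.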

The inhibition is the share of the control response that was lost under treatment.

The target in the test is Platelet-activating factor acetylhydrolase IB subunit alpha2 (Homo sapiens) (UniProt P68402). The test can be described thus: PAFAH1B2 inhibitors, confirmation, biochemical, fluorescence polarization, FP-rhodamine probe, triplicate (AID 493034).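 Also: 0% = enzyme with DMSO and 100% = wells lacking PAFAH1B2 protein; inhibitors lower polarization by leaving the probe unbound.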 As to conditions: recombinant PAFAH1B2, FP-rhodamine probe fluorescence polarization; at 3.39 µM; hits give high values. (In general: Polarisation of emitted light reports the rotation of a fluorescent probe.)
Sequence of Platelet-activating factor acetylhydrolase IB subunit alpha2 (Homo sapiens) (P68402 whole entry, looked up): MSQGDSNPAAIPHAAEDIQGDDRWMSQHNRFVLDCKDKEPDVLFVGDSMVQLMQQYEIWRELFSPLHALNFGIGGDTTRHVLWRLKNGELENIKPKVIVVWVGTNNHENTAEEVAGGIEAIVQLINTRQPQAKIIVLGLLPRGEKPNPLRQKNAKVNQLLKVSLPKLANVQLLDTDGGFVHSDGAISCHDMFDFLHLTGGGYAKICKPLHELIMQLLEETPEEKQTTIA
Regarding `O=C(O)c1ccc(Cl)c(S(=O)(=O)N(Cc2ccccc2)c2ccc(F)cc2)c1`, the inhibition is 22.7%.

As for `O=C(Oc1ccc(OC(=O)c2ccco2)c(S(=O)(=O)c2ccc(Br)cc2)c1)c1ccco1`, the inhibition is 34% (active).

Consider `S=C(NCCc1ccc(Cl)cc1)NC1CCCCC1`, for which the inhibition is 22.8%.

On to `O=C(/C=C/c1ccccc1)CC(O)(c1ccccc1)C(F)(F)F` (stereo unspecified), for which the inhibition is 38.1% (active).

As for `Clc1ccc(OCCSCc2nc3ccccc3[nH]2)cc1`, the inhibition is 22.6%.

In the case of `Cc1ccc(S(=O)(=O)Oc2ccc(C3C4=C(CCCC4=O)N(CCC(=O)O)C4=C3C(=O)CCC4)cc2Cl)cc1`, the inhibition was 33.9% (active).

In the case of `O=C(CCc1ccccc1)c1c(O)cc(O)cc1O`, the inhibition was 26.6% (active).

With `Cc1ccc(S(=O)(=O)Nc2cc(C)c(O)c(S(=O)(=O)c3ccc(C)cc3)c2)cc1`, the inhibition is 28.9% (active).

For `CC(Oc1ccc(Cl)cc1)C(=O)OCC(=O)Nc1ncc(Cl)cc1Cl` (stereo unspecified), the inhibition is 23.2%.

As for `NC(=O)CSc1ccc(Br)cc1`, the inhibition was 39.5% (active).

For the molecule `O=C(COc1ccc2c(-c3ccccc3)cc(=O)oc2c1)N[C@@H](Cc1c[nH]c2ccc(O)cc12)C(=O)O`, the inhibition is 55.4% (active).

Turning to `CCCn1cnc2cc(NCc3ccc(Br)cc3)ccc21`, the inhibition was 33.7% (active).

`COc1ccc(S(=O)(=O)Nc2ccc3c(c2)C(=O)N([C@@H](C)CO)C[C@H](C)[C@H](CN(C)S(=O)(=O)c2ccc(F)cc2)O3)cc1`: the inhibition was 22.2%.

For the molecule `O=S(=O)(c1ccc(Cl)cc1)N1CCCC(C(F)(F)F)C1` (stereo unspecified), the inhibition is 22.5%.

`CC1CC(C)CN(C(=O)Cc2c(C(=O)O)[nH]c3ccc(Cl)cc23)C1` (stereo unspecified): the inhibition is 73.8% (active).

Regarding `CC(C)(C)NC(=O)C(=O)NNC(=O)COc1ccc(Br)cc1`, the inhibition was 23.5%.

Regarding `Cc1ccc(S(=O)(=O)NC(=O)Nc2nc(-c3ccc(F)c(F)c3)cs2)cc1`, the inhibition was 9.68%.

On to `CC(C)(C)Cc1nnc(NS(=O)(=O)c2ccc(F)cc2)s1`, for which the inhibition is 20.3%.

On to `CC1CCN(S(=O)(=O)c2ccc(NC(=O)CN3CCOCC3)cc2)CC1`, for which the inhibition was 20.2%.

Consider `C=C1C(=O)[C@@]23[C@H](O)C[C@@H]4C(C)(C)CC[C@H](O)[C@@]4(C)[C@@H]2CC[C@@H]1[C@H]3O`, for which the inhibition was 84.8% (active).

Turning to `O=C(O)c1ccc(N=Nc2c(O)[nH]c3ccc(Br)cc23)cc1`, the inhibition was 25.6% (active).

Take `C=CC[C@H](CC(=O)N(CCO)Cc1ccccc1)C(=O)N[C@H](COC(=O)[C@@H](CC=C)Cc1ccc(F)cc1)Cc1ccccc1`: the inhibition is 58% (active).

With `CN(C(=O)CSc1nc(-c2ccc(C(C)(C)C)cc2)c(C#N)c(=O)[nH]1)C1CCCCC1`, the inhibition is 20.1%.

Consider `C=C1C(=O)[C@@]23[C@H](O)C[C@@H]4C(C)(C)CC[C@H](O)[C@]4(C)[C@@H]2C[C@H](O)[C@@H]1[C@H]3O`, for which the inhibition is 69.2% (active).

For `O=C(O)CN1C(=O)/C(=C\c2cccc(OCc3ccc(Cl)cc3)c2)SC1=S`, the inhibition is 68.2% (active).

As for `Cc1ccc(S(=O)(=O)N2[C@@H](c3ccccc3)C(C(=O)O)=CC[C@H]2c2cccc(C)c2)cc1`, the inhibition was 21.1%.

As to `Cc1ccc(S(=O)(=O)N2[C@@H](c3cccc(C)c3)C(C(=O)O)=C[C@H]2C(C)(C)C)cc1`, the inhibition was 18.7%.

Consider `Cc1ccc(S(=O)(=O)n2cc(CO)c3ccccc32)cc1`, for which the inhibition was 40% (active).

Take `CCCCCCCCN1[C@@H](CC(=O)O)c2ccc(C(F)(F)F)cc2S1(=O)=O`: the inhibition is 21.7%.

For `O=C(Cc1ccc(Br)cc1)Nc1ncc([N+](=O)[O-])s1`, the inhibition is 28.4% (active).

`Cc1ccc(S(=O)(=O)n2nc(-c3cccnc3)nc2N)cc1`: the inhibition is 23.2%.

As to `CC(=O)NN1C(=O)/C(=C/c2ccc(C(C)C)cc2)SC1=S`, the inhibition is 28.4% (active).

`Cc1ccc(S(=O)(=O)N2[C@@H](c3ccc(Cl)cc3)C(C(=O)O)=C[C@H]2C(C)(C)C)cc1`: the inhibition was 21%.

In the case of `COc1ccc(S(=O)(=O)Nc2ccc3c(c2)CC(=O)N([C@@H](C)CO)C[C@@H](C)[C@@H](CN(C)Cc2ccccc2)O3)cc1`, the inhibition is 26.1% (active).

Regarding `O=C(O)CN1C(=O)C2C3CC(C2C1=O)C1C(c2ccc(F)cc2)c2sc(=O)[nH]c2SC31` (stereo unspecified), the inhibition is 54.6% (active).

On to `O=C(COC(=O)C12CC3CC(CC(C3)C1)C2)NNC(=O)c1ccccc1`, for which the inhibition was 21.4%.

Turning to `Cc1ccc(NS(=O)(=O)c2cc([N+](=O)[O-])ccc2NNC(=S)Nc2cccc(Cl)c2)c(C)c1`, the inhibition was 30.2% (active).

Consider `CN1CCN(S(=O)(=O)c2ccc(Sc3nnc(-c4cccs4)n3-c3ccccc3)nc2)CC1`, for which the inhibition is 21.5%.

Take `CCNC(=S)NNC(=O)c1cc(-c2cccc(C)c2)nc2ccccc12`: the inhibition was 14.3%.

For the molecule `COc1cc(C(c2c(C(=O)O)[nH]c3ccccc23)c2c(C(=O)O)[nH]c3ccccc23)ccc1OCc1ccccc1`, the inhibition is 37.9% (active).

In the case of `Cc1ccc(SCc2cn3c(C)csc3n2)cc1`, the inhibition is 59.7% (active).

On to `Cc1nc(SCCC(=O)O)c2cc(-c3ccccc3)sc2n1`, for which the inhibition is 33.6% (active).

For the molecule `COc1ccc(S(=O)(=O)N2CCN(C(=O)[C@@H]3CCC(=O)N3C3OC(=O)c4ccccc43)CC2)cc1` (stereo partly specified), the inhibition was 22.4%.

In the case of `CC1=C(C(=O)OCC(Br)(Br)Br)C(c2cccc([N+](=O)[O-])c2)NC(=O)N1CCCC(=O)O` (stereo unspecified), the inhibition was 90.6% (active).

On to `CC(C)CNC(=O)c1cccc(NC(=O)CSc2ccc(Cl)cc2)c1`, for which the inhibition is 22.5%.

For the molecule `COc1ccc(NC(=O)Nc2cccc3c2O[C@H](CN(C)C(=O)Nc2ccc(C(F)(F)F)cc2)[C@@H](C)CN([C@H](C)CO)C3=O)cc1`, the inhibition is 56.9% (active).

For `O=C(O)COc1ccc(Br)cc1C(c1c(C(=O)O)[nH]c2ccccc12)c1c(C(=O)O)[nH]c2ccccc12`, the inhibition was 46.4% (active).

`Cc1cc(N2CCCC2=O)cc(C)c1S(=O)(=O)NCCOc1ccc(C(C)(C)C)cc1`: the inhibition was 33.7% (active).

`C=CCNC(=O)C1CCN(S(=O)(=O)c2ccc(Br)cc2)CC1`: the inhibition is 23.8%.

On to `CCC(=O)Nn1cnc2c(c1=O)C1(CCCCC1)Cc1ccccc1-2`, for which the inhibition was 19.9%.

As to `O=c1[nH]c2c(s1)C(c1ccccc1)C1C3CCC(C3)C1S2` (stereo unspecified), the inhibition was 36.8% (active).

As for `O=C(COc1ccc(Cl)cc1)NC1=NN(c2ccccc2)C(=O)C1`, the inhibition is 67.5% (active).

With `O=C(COC(=O)C12CC3CC(CC(Br)(C3)C1)C2)Nc1cccnc1Cl`, the inhibition is 36.7% (active).

Take `CCC(C)c1c(N)n(S(=O)(=O)c2ccc(C)cc2)oc1=O` (stereo unspecified): the inhibition was 23.5%.

Turning to `CCOC(=O)c1ccccc1NC(=O)CSc1nnc(C)c(=O)[nH]1`, the inhibition is 22.2%.

As to `O=C(O)c1[nH]c2ccc(Cl)cc2c1CCN1C(=O)c2ccccc2C1=O`, the inhibition was 79.2% (active).
